# Sampled rows, rich in hits. Any-hit rate of the full collection: about 4.7%.
# TIM10 inh = growth inhibitors of TIM10 yeast strain | inhibition, % at 10 µM | S. cerevisiae TIM10 strain growth, BacTiter-Glo luminescence, 24 h | 330,000 tested, 1.4% active;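 active = inhibition of 40% or more at the single tested concentration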;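 note: wild-type TIM10 isogenic control strain grown at permissive 25 °C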
# PfHsp90 yeast 2 = inhibits growth of yeast expressing Plasmodium falciparum Hsp90; AID 504621; 310,000 tested, 0.32% active; S. cerevisiae expressing PfHsp90, BacTiter-Glo ATP, 48 h; yeast lacking PDR1 and PDR3 efflux regulators; inhibition, % at 9.4 µM;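 active = every replicate shows inhibition above about 80%, whatever the replicate mean, limit read from the data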;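 note: 0% = DMSO neutral controls and 100% = 20 µM radicicol positive controls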
# SKKanGAS inh = inhibitors of SKKanGAS S. pyogenes growth in kanamycin (SK-promoter or general growth effect); BacTiter-Glo, 6 h; inhibition, % at 7.5 µM; 300,000 tested, 1.3% active; AID 1662;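 active = mean replicate score, as percent of positive control median, at least 50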;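 note: strain carries kanamycin resistance gene driven by streptokinase promoter and grows in 40 µg/ml kanamycin; loss of luminescence reflects streptokinase promoter inhibition or plain growth inhibition; 0% = median of DMSO wells and 100% = positive control at its reference dose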
# tim23-1 inh = inhibits growth of tim23-1 mutant yeast; S. cerevisiae tim23-1 growth, BacTiter-Glo luminescence, 24 h; 330,000 tested, 1.3% active; AID 463212; inhibition, % at 20 µM;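 active = growth inhibition of the mutant yeast at or above 50%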;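 note: temperature-sensitive mutant grown at 25 °C; plate controls were DMSO-treated mutant yeast for no effect and medium wells lacking yeast for full effect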
# tim10-1 inh = growth inhibitors of tim10-1 mutant yeast; S. cerevisiae tim10-1 ts strain growth, BacTiter-Glo, 24 h; inhibition, % at 20 µM; 330,000 tested, 2.2% active;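 active = inhibition of at least 40%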;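 note: mutant grown at 25 °C; 0% = DMSO wells with yeast and 100% = wells holding no yeast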
# Calb FLC = C. albicans growth modulation with fluconazole | C. albicans CaCi-2 (fluconazole-resistant clinical isolate) + fluconazole, Alamar Blue growth, 48 h | growth inhibition, % (test concentration not listed) | 300,000 tested, 0.57% active | AID 1979;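 active = growth inhibition above about 58% in most replicates, limit read from the data, passing the limit was not always enough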;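 note: all wells also contain fluconazole at 8 µg/ml as a sub-toxic cotreatment; 0% = median of DMSO wells and 100% = median of geldanamycin control wells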
# tim10-1 confirm = tim10-1 yeast growth inhibition, confirmed; shares compounds with tim10-1 inh; S. cerevisiae tim10-1 ts strain growth, BacTiter-Glo, 24 h; inhibition, % at 20 µM; 7,400 tested, 56% active;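 active = inhibition of yeast growth at or above a set limit in either of two repeat tests at 20 µM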;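 note: tim10-1 mutant grown at permissive 25 °C to find synthetic lethal compounds; 0% = DMSO yeast wells and 100% = medium wells without yeast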
# An asterisk follows results filed as active; x = no result shown.
SMILES,TIM10 inh,PfHsp90 yeast 2,SKKanGAS inh,tim23-1 inh,tim10-1 inh,Calb FLC,tim10-1 confirm
COc1ccccc1C(=O)Oc1cc(N)n(S(=O)(=O)c2ccccc2)n1,29.2,-19.8,5.8,25.7,40.0,2.0,23.9
COc1ccc(/C=N/NC(=O)COc2ccccc2-c2ccccc2)cc1,24.9,6.5,29.9,36.6,45.0*,-6.0,15.4
CC(C)c1ccc(/C=C/C(=O)N2CCCCCC2)cc1,16.0,-21.6,-18.3,31.7,42.7*,48.4,14.1
Cc1ccc(C)c(S(=O)(=O)c2c[nH]c(=S)[nH]c2=O)c1,13.6,-27.1,-6.1,0.5,16.6,11.1,x
COc1cc(C(=O)Nn2cnnc2)ccc1OC(F)F,-18.7,-14.4,-4.2,12.1,10.7,-3.3,x
O=C(CCc1nc2ccccc2c(=O)[nH]1)N1CCN(S(=O)(=O)c2ccc(F)cc2)CC1,3.9,7.7,x,-5.2,-1.5,x,x
C=CCSc1nc2c(c(C3CC=CCC3)c1C#N)CCC2 (stereo unspecified),16.8,-2.0,40.3,35.1,40.9*,-7.6,60.2*
O=C(c1csc2c1CCCC2)N1CCN(c2ccc(F)cc2)CC1,9.4,x,9.8,36.6,43.2*,6.7,30.8
Cc1cc(NS(=O)(=O)c2ccc(C3CCCCC3)cc2)no1,12.9,-133.7,15.3,35.0,41.2*,39.7,19.8
CCOC(=O)c1cnc2c(OC)cccc2c1Nc1ccc2c(c1)OCCO2,34.6,-8.8,1.7,41.7,44.3*,-8.0,32.2*
C=CCN1C(=O)c2ccc(C(=O)OCC(=O)Nc3ccc(S(N)(=O)=O)cc3)cc2C1=O,-5.8,21.7,-14.9,-14.9,-22.2,x,x
FC(F)(F)c1ccc(N2CCN(c3cc(-c4ccccc4)nc4ncnn34)CC2)nc1,35.2,-56.0,23.2,31.1,45.3*,11.3,26.9
O=c1[nH]c2cccc(F)c2n2cccc12,10.7,-34.6,5.1,2.8,-8.3,-0.9,x
c1ccc2c(Nc3nc4c(s3)CCCC4)cccc2c1,16.2,x,57.5*,28.0,35.8,4.6,x
CNC(=S)N/N=C/c1cccc(OCc2ccccc2F)c1,34.7,-40.6,-12.8,42.9,25.7,-15.5,x
CCCCOC(=O)n1c(SCC(=O)N(C)C)nc2ccccc21,-14.3,-7.1,-3.9,10.7,40.6*,28.7,7.2
COc1cc2c(cc1NC(=O)COC(=O)[C@@H](NS(=O)(=O)c1cccc(Cl)c1)C(C)C)oc1ccccc12,21.5,-18.4,34.5,18.1,23.2,0.9,x
C=CCN(CC=C)c1cnn(-c2nc3ccccc3[nH]2)c(=O)c1Cl,14.9,x,-0.4,36.7,15.3,-1.1,x
CN(C)C=NC(=O)c1cc(C(=O)c2ccc(Cl)cc2Cl)c[nH]1,-8.0,-12.6,4.3,17.0,0.4,-2.0,x
Cc1ccc(C(=O)Cc2ccccc2)cc1,x,-13.7,x,x,x,x,x
C[C@@]12CCC=C[C@H]1[C@H](c1ccc3ccccc3c1)N(Cc1ccccc1)C2=O,13.0,26.2,69.5*,11.6,52.2*,-5.3,53.0*
CN(C)CCCNS(=O)(=O)c1cc(Cl)ccc1Cl,-10.3,x,-15.1,16.6,4.7,-10.5,x
O=C1CCN(Cc2ccc(Cl)cc2Cl)C(=O)N1,x,-46.0,x,x,x,x,x
CCC1C(=O)NCCN1C(=O)c1ccc(OC)c(OC2CCN(C(C)=O)CC2)c1 (stereo unspecified),-4.3,-5.9,-0.4,-29.5,-18.1,0.7,x
COc1ccc(N(C(=O)CCl)C(C(=O)NC2CCCCC2)c2cccnc2)cc1 (stereo unspecified),33.2,-0.5,-13.5,31.2,41.1*,-17.1,32.1*
CCN(CC)C(=O)Oc1ccc2c(=O)c(-c3ccccc3)coc2c1,25.1,11.4,-4.1,21.2,54.1*,-7.1,41.4*
CCCn1nnc(NC(=O)c2cccc(OCc3ccccc3)c2)n1,29.0,-17.6,-7.0,31.6,43.8*,10.0,36.0*
Cc1ccc(-c2nnc(N3CCN(S(C)(=O)=O)CC3)c3ccccc23)cc1,23.0,4.6,12.2,22.0,20.4,5.6,x

# Compound activity deposited in PubChem by several laboratories.
